Reference: PubChem BioAssay (NCI)
About 79,000 compounds went through this panel and 15% of them were active in at least one assay; those are over-represented in the sample as a whole. Active and inactive are the calls of the source. Cut-off read from the data, not from the text of the source: active = growth inhibition above about 70%; inactive = the rest.

Legend:
[1] = NCI Yeast Anticancer Drug Screen. Data for the rad52 strain (AID 147);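 note: 0% = growth of vehicle-treated control cultures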; settings: S. cerevisiae rad52 mutant growth inhibition, hits give high values
Outline: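 Vehicle-treated cultures served as the reference for growth inhibition of compound-exposed yeast bearing a DNA repair mutation.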

[2] = NCI Yeast Anticancer Drug Screen. Data for the wt1 strain (AID 149);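 note: 0% = growth of vehicle-treated wt1 cultures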; settings: S. cerevisiae wt1 strain (SPY 50644) growth inhibition, hits give high values
Outline: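 The wt1 strain was treated with compounds, and growth was compared with vehicle-treated cultures to give inhibition.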

[3] = NCI Yeast Anticancer Drug Screen. Data for the rad50EPP+ strain (AID 151);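 note: 0% = growth of vehicle-treated control cultures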; settings: S. cerevisiae rad50 mutant strain, hits give high values
Outline: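 In this screen, rad50EPP+ yeast were exposed to compounds. Growth inhibition was scored against vehicle-treated controls.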

[4] = NCI Yeast Anticancer Drug Screen. Data for the mgt1 strain (AID 153); settings: S. cerevisiae mgt1 mutant growth inhibition, hits give high values
Outline: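 mgt1 strain exposed; growth vs vehicle control recorded as inhibition.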

[5] = NCI Yeast Anticancer Drug Screen. Data for the rad50 strain (AID 155);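 note: 0% = growth of vehicle-only cultures of the same strain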; settings: S. cerevisiae rad50 strain growth inhibition, hits give high values
Outline: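 Cells are treated with compound, grown, and their growth is then scored against vehicle-only cultures of the same repair-deficient yeast strain.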

[6] = NCI Yeast Anticancer Drug Screen. Data for the mec2-1 strain (AID 157); settings: S. cerevisiae mec2-1 strain, hits give high values
Outline: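 Vehicle-treated cultures served as reference for growth inhibition of compound-exposed mec2-1 yeast.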

[7] = NCI Yeast Anticancer Drug Screen. Data for the rad14 strain (AID 159);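 note: 0% = growth of vehicle-treated control cultures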; settings: S. cerevisiae rad14 strain growth inhibition, hits give high values
Outline: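 Readout: yeast growth inhibition, referenced to vehicle-only cultures. Strain bears a defined alteration in DNA damage repair.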

[8] = NCI Yeast Anticancer Drug Screen. Data for the sgs1 mgt1 strain (AID 161);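 note: 0% = growth of cultures given vehicle only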; settings: S. cerevisiae sgs1 mgt1 strain, hits give high values
Outline: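 Read-out: growth inhibition vs vehicle controls. Cells: mutant yeast strain deficient in DNA damage repair.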

[9] = NCI Yeast Anticancer Drug Screen. Data for the CLN2oe strain (AID 163);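 note: 0% = growth of vehicle-only control cultures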; settings: S. cerevisiae CLN2oe strain, hits give high values
Outline: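 Inhibition relative to vehicle-treated yeast is reported. Cells: strain with genetic alteration in cell-cycle control, grown with compound.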

[10] = NCI Yeast Anticancer Drug Screen. Data for the cln2 rad14 strain (AID 165);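 note: 0% = growth equal to vehicle treated cultures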; settings: S. cerevisiae cln2 rad14 strain, hits give high values
Outline: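 Each compound was tested on cln2 rad14 yeast. Inhibition of growth was calculated against vehicle-exposed controls.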

[11] = NCI Yeast Anticancer Drug Screen. Data for the wt2 strain (AID 169);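 note: 0% = growth of vehicle-treated yeast cultures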; settings: S. cerevisiae wt2 strain growth inhibition, hits give high values
Outline: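 Inhibition of yeast growth was determined after compound treatment, normalised to controls receiving only vehicle.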

[12] = NCI Yeast Anticancer Drug Screen. Data for the mlh1 strain (AID 171);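 note: 0% = growth of vehicle-treated control cultures of the same strain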; settings: S. cerevisiae mlh1 strain growth inhibition, hits give high values
Outline: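 Vehicle-normalised growth inhibition of a repair- or checkpoint-altered yeast strain following compound treatment.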

[13] = NCI Yeast Anticancer Drug Screen. Data for the sgs1 strain (AID 173);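 note: 0% = growth of vehicle-only control cultures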; settings: S. cerevisiae sgs1 mutant, hits give high values
Outline: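 Screen format: yeast with repair or checkpoint alterations, compound exposure, growth read relative to vehicle.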

[14] = NCI Yeast Anticancer Drug Screen. Data for the mlh1 rad18 strain (AID 175); settings: S. cerevisiae mlh1 rad18 strain growth inhibition, hits give high values
Outline: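 Vehicle-treated cultures served as the reference for growth inhibition in a yeast strain carrying DNA damage repair alterations exposed to each compound.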

[15] = NCI Yeast Anticancer Drug Screen. Data for the rad18 strain (AID 177); settings: S. cerevisiae rad18 mutant growth inhibition, hits give high values
Outline: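 Test articles were incubated with altered yeast defective in DNA damage repair. Results are given as inhibition of growth versus vehicle.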

[16] = at 5.0 µM (retest, dose inferred, filed as 0.5)
[17] = at 50.0 µM (retest, dose inferred, filed as 5.0)

Measured: growth inhibition

Oc1ccc(NCn2c(=S)sc3ccccc32)cc1
active: [1]; at 100.0 µM 97% | [2]; at 100.0 µM 97% | [3]; at 100.0 µM 82% | [4]; at 33.0 µM 87% | [4]; at 100.0 µM 98% | [5]; [17] 100% | [5]; at 100.0 µM 95% | [6]; at 33.0 µM 84% | [6]; [17] 100% | [6]; at 50.0 µM 73.8% | [6]; at 100.0 µM 99% | [7]; at 100.0 µM 98% | [8]; [17] 99% | [8]; at 50.0 µM 91.2% | [9]; at 100.0 µM 97% | [10]; [17] 98% | [11]; at 100.0 µM 97% | [12]; at 100.0 µM 97% | [13]; at 100.0 µM 96% | [14]; [17] 100% | [15]; at 100.0 µM 96%
inactive: [1]; at 1.2 µM -1% | [1]; at 3.7 µM -10% | [1]; at 11.0 µM -7% | [1]; at 33.0 µM 38% | [2]; at 1.2 µM -24% | [2]; at 3.7 µM -17% | [2]; at 11.0 µM -16% | [2]; at 33.0 µM 29% | [3]; at 1.2 µM -6% | [3]; at 3.7 µM -21% | [3]; at 11.0 µM -25% | [3]; at 33.0 µM -16% | [4]; at 1.2 µM 14% | [4]; at 3.7 µM 17% | [4]; at 11.0 µM 37% | [5]; at 1.2 µM -2% | [5]; at 3.7 µM 12% | [5]; [16] 62% | [5]; at 11.0 µM 5% | [5]; at 33.0 µM 42% | [5]; at 50.0 µM 58.5% | [6]; at 1.2 µM 19% | [6]; at 3.7 µM 27% | [6]; [16] 63% | [6]; at 11.0 µM 26% | [7]; at 1.2 µM -11% | [7]; at 3.7 µM -8% | [7]; at 11.0 µM -6% | [7]; at 33.0 µM 62% | [8]; [16] 2% | [9]; at 1.2 µM -16% | [9]; at 3.7 µM -13% | [9]; at 11.0 µM -32% | [9]; at 33.0 µM 34% | [10]; [16] 58% | [10]; at 50.0 µM 40% | [11]; at 1.2 µM -28% | [11]; at 3.7 µM -14% | [11]; at 11.0 µM -10% | [11]; at 33.0 µM 64% | [12]; at 1.2 µM -44% | [12]; at 3.7 µM -23% | [12]; at 11.0 µM -9% | [12]; at 33.0 µM 63% | [13]; at 1.2 µM 4% | [13]; at 3.7 µM 5% | [13]; at 11.0 µM 4% | [13]; at 33.0 µM 69% | [14]; [16] 51% | [14]; at 50.0 µM 63% | [15]; at 1.2 µM -1% | [15]; at 3.7 µM -5% | [15]; at 11.0 µM -11% | [15]; at 33.0 µM 48%
